Seven compounds from PubChem BioAssay (EPA / NIEHS) can be followed below.

Inconclusive results are not listed. Active and inactive are the calls of the source. Rule for the calls, unless noted: active = hit-call score of the fitted dose curve at least 0.9, where 1 is the maximum; inactive = score below 0.9.

The nature of test [1]: ACEA_ER_80hr: ACEA Biosciences xCELLigence Real-Time Cell Analysis on Estrogen Receptor Agonism for Proliferation (AID 2282667; active = hit-call score of the fitted dose curve at least 0.9, where 1 is the maximum). Conditions: T47D proliferation, impedance (xCELLigence), 80 h. The method in brief: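 Real-time electrical impedance tracked growth of the human breast line T47D, with the 80 h post-dosing value used. Dosing spanned eight 1:4 steps down from a 100 uM final top concentration, run in duplicate.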

A short description of test [2]: APR_HepG2_NuclearSize_24hr: Apredica 24-hour HepG2 Assay for Nuclear Size (AID 2282907). To be noted: high-content imaging, actives raise or lower the signal. Summed up:
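Nuclear size from Hoechst 33342-stained, formaldehyde-fixed HepG2 nuclei imaged by high-content microscopy, after 24 h dosing at ten concentrations from 0.39 to 200 uM in 0.5% DMSO; gain or loss relative to DMSO baseline.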

The nature of test [3]: APR_HepG2_CellLoss_24hr: Apredica 24-hour HepG2 Assay for Cell Loss (AID 2282908).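 For AC50: fit in both directions so a hit may be cell loss or gain.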 Conditions: high-content imaging. The method in brief: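 Nuclei stained with Hoechst 33342 after formaldehyde fixation (3.7%) were imaged at 20x to count cells. Exposure lasted 24 hr, at ten concentrations from 0.39 to 200 uM in duplicate, with 0.5% v/v DMSO. Fit bidirectional, relative to DMSO.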

Test [4] in a line: APR_HepG2_MitoticArrest_24hr: Apredica 24-hour HepG2 Assay for Mitotic Arrest (AID 2282910). Conditions: high-content imaging, actives raise or lower the signal. Summed up:
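HepG2, 24 hr dosing, 0.39–200 uM, 0.5% DMSO final. Formaldehyde-fixed, Triton-permeabilised, anti-phospho-histone H3 plus Hoechst. ArrayScan imaging at 20x; bidirectional fit vs DMSO baseline.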

A short description of test [5]: APR_HepG2_MitoMembPot_24hr: Apredica 24-hour HepG2 Assay for Mitochondrial Membrane Potential (AID 2282911). Conditions: imaging, actives raise or lower the signal. Summed up: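 Cells are dosed for 24 hr across 0.39 to 200 uM with solvent held at 0.5% DMSO. They are then stained with 250 nM MitoTracker Red CMXRos for 30 min, fixed in 3.7% formaldehyde and imaged.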

The nature of test [6]: APR_HepG2_MitoMass_24hr: Apredica 24-hour HepG2 Assay for Mitochondrial Mass (AID 2282912). Conditions: high-content imaging, actives raise or lower the signal. Summed up: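 Endpoint is MitoTracker Red CMXRos (250 nM, 30 min, pre-fixation) intensity from 20x high-content imaging, nuclei located by Hoechst. Human HepG2 cells received ten concentrations from 0.39 to 200 uM in 0.5% DMSO for 24 hr, duplicate wells. Bidirectional fit relative to DMSO.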

Test [7] is described as follows: APR_HepG2_p53Act_24hr: Apredica 24-hour HepG2 Assay for p53 Activation (AID 2282913).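 Note: p53 protein immunofluorescence averaged per cell in HepG2 with Hoechst nuclei.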 To be noted: high-content imaging, actives raise or lower the signal. Summed up:
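Human HepG2 liver cells; 24 hr cpd treatment, 0.39–200 uM, 0.5% DMSO final. Fixed in 3.7% formaldehyde, permeabilized with 0.5% Triton X-100, stained with anti-p53/Cy5 plus Hoechst 33342. Six images per well at 20x; gain or loss vs DMSO.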

Test [8] in a line: APR_HepG2_CellCycleArrest_72hr: Apredica 72-hour HepG2 Assay for Cell Cycle Arrest (AID 2282914). Conditions: high-content imaging, actives raise or lower the signal. Summed up:
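Read-out is Hoechst-stained nuclear DNA content measured by automated fluorescence imaging (20x, six images per well), fitted in both directions relative to DMSO. Human HepG2 liver cells received 0.39–200 uM compound for 72 hr at 0.5% v/v DMSO.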

The nature of test [9]: APR_HepG2_CellLoss_72hr: Apredica 72-hour HepG2 Assay for Cell Loss (AID 2282915). To be noted: high-content imaging. The method in brief: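 HepG2 cells exposed 72 h to compound at 0.39–200 uM (10 concentrations, duplicate) in 0.5% DMSO. Fixed with 3.7% formaldehyde and Hoechst 33342-stained. Imaged at 20x; nuclear count gives cell number, fitted bidirectionally versus DMSO.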

The nature of test [10]: APR_HepG2_P-H2AX_72hr: Apredica 72-hour HepG2 Assay for H2AX Phosphorylation (AID 2282916).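 Note: phospho-histone H2A.x immunostain intensity per cell marking DNA damage.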 To be noted: imaging, actives raise or lower the signal. Summed up: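 Phospho-histone H2A.x immunofluorescence, multiplexed with Hoechst and c-Jun, quantified by high-content imaging. Compounds applied to HepG2 for 72 h across ten concentrations (0.39–200 uM, 0.5% DMSO), in duplicate; DMSO baseline.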

Test [11] in a line: APR_HepG2_MitoMembPot_72hr: Apredica 72-hour HepG2 Assay for Mitochondrial Membrane Potential (AID 2282917). Conditions: imaging, actives raise or lower the signal. Summed up: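 HepG2 cells dosed 72 hr with compound at 0.39–200 uM in duplicate, 0.5% v/v DMSO final. Mitochondria stained with 250 nM MitoTracker Red CMXRos for 30 min before formaldehyde fixation, imaged by high-content fluorescence; bidirectional fit versus DMSO.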

Test [12] can be described thus: APR_HepG2_MicrotubuleCSK_72hr: Apredica 72-hour HepG2 Assay for Microtubule CSK Stabilty (AID 2282919). To be noted: HepG2 microtubule cytoskeleton, high-content imaging, actives raise or lower the signal. Summed up: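 HepG2, 72 hr cmpd exposure, 0.39–200 uM (10 pts, duplicate), 0.5% DMSO. 3.7% formaldehyde fix, 0.5% Triton perm, anti-alpha-tubulin/Cy5 plus Hoechst. HCS fluorescence intensity; bidirectional fit vs DMSO baseline; taxol as positive control.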

Test [13] can be described thus: APR_HepG2_P-H2AX_24hr: Apredica 24-hour HepG2 Assay for H2AX Phosphorylation (AID 2282920). Conditions: high-content imaging, actives raise or lower the signal. The method in brief: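 HepG2, 24 hr, cpd 0.39–200 uM (10 conc, duplicate), DMSO 0.5% v/v final. Fix 3.7% formaldehyde, Triton X-100 permeabilize, anti-phospho-H2A.x 1:200 + Hoechst 2 ug/mL. Imaged, bidirectional fit vs DMSO.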

Test [14] in a line: APR_HepG2_StressKinase_72hr: Apredica 72-hour HepG2 Assay for Stress Kinase (AID 2282921). Conditions: HepG2 stress kinase (phospho-c-Jun) imaging, actives raise or lower the signal. Summed up:
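Stress kinase signal is phospho-c-Jun immunofluorescence (1:500 primary, Cy3 secondary) in fixed, permeabilized human HepG2 cells imaged at 20x. Exposure lasted 72 hr over ten concentrations from 0.39 to 200 uM, 0.5% DMSO, in duplicate. Bidirectional fit versus DMSO.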

The nature of test [15]: APR_HepG2_StressKinase_24hr: Apredica 24-hour HepG2 Assay for Stress Kinase (AID 2282922). To be noted: HepG2 stress kinase (phospho-c-Jun) imaging, actives raise or lower the signal. Summed up:
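Read-out: phospho-c-Jun immunofluorescence (Cy3 secondary) quantified by high-content imaging at 20x, nuclei defined by Hoechst 33342. Human HepG2 liver cells dosed 24 hr, 0.39–200 uM, DMSO 0.5% v/v; gain or loss of signal fitted relative to DMSO.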

Test [16] in a line: APR_HepG2_MitoMass_72hr: Apredica 72-hour HepG2 Assay for Mitochondrial Mass (AID 2282924).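 Note: MitoTracker Red CMXRos stain intensity per cell imaged as mitochondrial mass.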 Conditions: high-content imaging, actives raise or lower the signal. Summed up:
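Read-out: MitoTracker Red fluorescence intensity from automated imaging (20x, six fields per well) in human HepG2 liver cells. Dosing ran 72 hr, 0.39–200 uM, 0.5% DMSO; bidirectional curve fitting versus DMSO baseline.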

Test [17] can be described thus: APR_HepG2_NuclearSize_72hr: Apredica 72-hour HepG2 Assay for Nuclear Size (AID 2282925). Conditions: high-content imaging, actives raise or lower the signal. The method in brief: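 Read-out: nuclear diameter from Hoechst 33342 images (ArrayScan, 20x, six fields/well), via cell-cycle image analysis. HepG2 were dosed 0.39–200 uM for 72 hr in 0.5% DMSO. Bidirectional fit relative to DMSO.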

A short description of test [18]: APR_HepG2_MitoticArrest_72hr: Apredica 72-hour HepG2 Assay for Mitotic Arrest (AID 2282918). Conditions: high-content imaging, actives raise or lower the signal. The method in brief:
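Read-out is phospho-histone H3 immunofluorescence with Hoechst nuclear segmentation, imaged at 20x. Human HepG2 liver cells received ten concentrations (0.39–200 uM, final DMSO 0.5% v/v) for 72 hr before fixation. Gain or loss of signal was fitted relative to DMSO.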

Test [19] in a line: APR_HepG2_MicrotubuleCSK_24hr: Apredica 24-hour HepG2 Assay for Microtubule CSK Stabilty (AID 2282909). Conditions: HepG2 microtubule cytoskeleton imaging, actives raise or lower the signal. Summed up:
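Fixed HepG2 cells were stained for alpha-tubulin and imaged after 24 hr exposure to ten concentrations spanning 0.39–200 uM in 0.5% DMSO. Signal change was fitted in both directions relative to DMSO; taxol was the positive control.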

In the case of `CCCCCCCCCCCCCCCCOS(=O)(=O)O`, the compound was classed as inactive in test [1], in [2], in [3], in test [4], in test [5] and in test [6]. In addition, the compound was classed as inactive in test [7], in [8], in test [9], in test [10], in test [11] and in test [12]. The compound was called inactive in test [13], in test [14], in test [15], in test [16] and in test [17].
In the case of `CCCCC(CC)C(=O)OCCOCCOCCOC(=O)C(CC)CCCC` (stereo not drawn), the result in test [1], in test [2], in test [3], in [4], in test [5] and in [6] was inactive. The compound was called inactive in [7], in [10], in [11], in test [12], in test [13] and in [14]. Further, the outcome in [15], in test [16] and in test [17] was inactive. Also, the AC50 is 79200 nM (active) in [8] and 89800 nM (active) in [9].
Turning to `C[C@@H](Oc1ccc(CNC(=O)c2cccnc2Oc2ccc3c(c2)OCO3)c(F)c1)C(=O)O`, the result in test [1], in test [2], in test [3], in test [4], in test [6] and in test [8] was inactive. Moreover, the result in test [9], in test [10], in [11], in [18], in [12] and in test [13] was inactive. Moreover, the compound was classed as inactive in [14], in test [15], in test [16] and in test [17]. In addition, the concentration at half-maximal activity (AC50) in test [5] was 39.1 nM (active).
Regarding `Cc1nccn1-c1ccc(Sc2cccc(C3(C(N)=O)CCOCC3)c2)cc1`, the AC50 in test [1] was 782 nM (active); in test [3], 3130 nM (active); in [6], 19800 nM (active); in [8] it was 5050 nM (active); in [9], 17400 nM (active); in test [10], 40900 nM (active). Also, the figures for the AC50 in test [13] and in test [14] were 73400 nM (active) and 64000 nM (active), respectively. Further, the outcome in test [2], in test [4], in [5], in test [11], in test [18] and in test [12] was inactive. Moreover, the result in test [15], in test [16] and in test [17] was inactive.
`COc1cc2c(c(OC)c1OC)-c1ccc(OC)c(=O)cc1[C@@H](NC(C)=O)CC2`: the compound was called inactive in test [1], in test [2], in [19], in [5], in test [6] and in test [11]. Further, the result in [16] and in [17] was inactive. Besides, the AC50 in [3] was 44.7 nM (active); in test [4], 38.2 nM (active); in test [8], 73.2 nM (active); in test [9] it was 53.6 nM (active); in test [10] it was 81.5 nM (active); in test [12], 62.8 nM (active). Besides, the AC50 in test [13] is 79.7 nM (active); in test [14], 45.6 nM (active); in test [15], 39.1 nM (active).
Turning to `COS(C)(=O)=O`, the outcome in [1], in test [2], in test [3], in test [4], in test [5] and in [6] was inactive. Moreover, the outcome in [8], in [9], in [10], in test [11], in test [18] and in [12] was inactive. The call in test [13], in test [14], in test [15], in [16] and in test [17] was inactive.
As for `CC(C)CC(C)O` (stereo not drawn), the compound was classed as inactive in [1], in [2], in test [3], in [4], in test [5] and in test [6]. Further, the outcome in test [8], in test [9], in [10], in test [11], in [12] and in test [13] was inactive. Also, the compound was classed as inactive in test [14], in test [15], in [16] and in test [17].
